Measurements reported in PubChem BioAssay (NCI).
The panel holds about 79,000 compounds, 15% with a hit somewhere; the sample as a whole holds those more often. A number with no mark means an inactive call. Active and inactive are the calls of the source. No stated cut-off is given here; in the data, active means growth inhibition above about 70%; inactive means the rest.

How the values were obtained:
[1] = NCI Yeast Anticancer Drug Screen. Data for the rad50 strain (AID 155);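 further: 0% = growth of vehicle-only cultures of the same strain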; settings: S. cerevisiae rad50 strain growth inhibition, hits give high values
Summary of the method: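 Compounds were tested on a yeast strain with an engineered DNA damage repair alteration; the reported value is growth inhibition normalised to vehicle treatment.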

[2] = NCI Yeast Anticancer Drug Screen. Data for the mec2-1 strain (AID 157); settings: S. cerevisiae mec2-1 strain, hits give high values
Summary of the method: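 Yeast mec2-1 mutant treated with compound. Readout: growth inhibition vs vehicle controls.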

[3] = NCI Yeast Anticancer Drug Screen. Data for the sgs1 mgt1 strain (AID 161);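 further: 0% = growth of cultures given vehicle only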; settings: S. cerevisiae sgs1 mgt1 strain, hits give high values
Summary of the method: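 Inhibition of yeast growth, normalised to vehicle-treated controls, is reported for a strain bearing genetic alterations in DNA damage repair.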

[4] = NCI Yeast Anticancer Drug Screen. Data for the cln2 rad14 strain (AID 165);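 further: 0% = growth equal to vehicle treated cultures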; settings: S. cerevisiae cln2 rad14 strain, hits give high values
Summary of the method: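 cln2 rad14 yeast strain; compound exposure; growth inhibition read vs vehicle controls.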

[5] = NCI Yeast Anticancer Drug Screen. Data for the bub3 strain (AID 167); settings: S. cerevisiae bub3 mutant strain, hits give high values
Summary of the method: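 Growth of a checkpoint-deficient yeast mutant is measured after compound exposure. Values represent inhibition relative to vehicle.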

[6] = NCI Yeast Anticancer Drug Screen. Data for the mlh1 rad18 strain (AID 175); settings: S. cerevisiae mlh1 rad18 strain growth inhibition, hits give high values
Summary of the method: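 Yeast w/ defined DNA-repair lesions; compound exposure; growth vs vehicle controls → % inhibition.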

[7] = at 5.0 µM (retest, dose inferred, filed as 0.5)
[8] = at 50.0 µM (retest, dose inferred, filed as 5.0)

Row | Structure (SMILES) | growth inhibition [1, 7] | growth inhibition [1, 8] | growth inhibition ([1]; at 50.0 µM) | growth inhibition [2, 7] | growth inhibition [2, 8] | growth inhibition ([2]; at 50.0 µM) | growth inhibition [3, 7] | growth inhibition [3, 8] | growth inhibition ([3]; at 50.0 µM) | growth inhibition [4, 7] | growth inhibition [4, 8] | growth inhibition ([4]; at 50.0 µM) | growth inhibition [5, 7] | growth inhibition [5, 8] | growth inhibition ([5]; at 50.0 µM) | growth inhibition [6, 7] | growth inhibition [6, 8] | growth inhibition ([6]; at 50.0 µM)
1 | CN(C(=O)C(Cl)Cl)c1ccc(-c2csc(-c3ccccc3)n2)cc1 | 5% | 12% | 12.9% | 10% | -1% | 33.9% | 6% | 20% | -7.4% | -2% | -3% | 95.8% (active) | 2% | 22% | 97% (active) | 4% | 7% | 22.4%
2 | O=C(C[n+]1ccc2ccccc2c1)c1ccc2ccc3ccccc3c2c1 | 5% | 92% (active) | 97.7% (active) | 0% | 73% (active) | 85.8% (active) | -3% | 89% (active) | 96% (active) | 1% | 72% (active) | 98.2% (active) | -11% | 92% (active) | 93% (active) | -4% | 99% (active) | 98.7% (active)
3 | CCOC(=O)C1=C(N)OC(c2ccccc2)=C(C#N)C1c1ccc(C)cc1 (configuration not stated) | 8% | 90% (active) | 96.1% (active) | 4% | 91% (active) | 97% (active) | 11% | 92% (active) | 97.3% (active) | 0% | 86% (active) | 96.6% (active) | -4% | 87% (active) | 96.3% (active) | 3% | 90% (active) | 96.5% (active)
4 | CC(=O)O[C@H]1[C@@H]2CC(C)(C)CC2=C(C=O)C2(C=O)CC12C (some centres not stated) | 40% | 99% (active) | 99.5% (active) | 65% | 100% (active) | 99.5% (active) | 62% | 99% (active) | 99.7% (active) | 37% | 99% (active) | 99.2% (active) | 54% | 99% (active) | 46.8% | 55% | 99% (active) | 99.7% (active)
5 | CCOc1ccc2nc([NH-])sc2c1.CCOc1ccc2nc([NH-])sc2c1.CCOc1ccc2nc([NH-])sc2c1.CCOc1ccc2nc([NH-])sc2c1.[Cl][Rh][Cl] | -5% | 46% | 29.9% | 0% | 32% | 31.6% | 4% | 63% | 67.2% | -5% | 26% | 30.1% | -10% | 34% | 0.25% | 6% | 81% (active) | 80% (active)
6 | O=C1CN(CCN2CCOCC2)CC(=O)N2CCCCN12 | 1% | -1% | 3.3% | -2% | -1% | 2.55% | 3% | 7% | 32.6% | -8% | 2% | 11.6% | -6% | -3% | 5.7% | -1% | -2% | 1.45%
7 | O=C(CSc1nnc(Cc2ccccc2)o1)Nc1ccc(Cl)cc1[N+](=O)[O-] | 1% | 56% | 83% (active) | -13% | 57% | 50.3% | 4% | 49% | 76.5% (active) | 10% | 51% | 21.8% | -10% | 64% | 15.1% | 4% | 53% | 83.8% (active)
8 | Cc1ccc(N2C(=O)CCSC2=S)cc1C | -1% | 87% (active) | 97.2% (active) | 0% | 35% | 80.5% (active) | 4% | 96% (active) | 98.3% (active) | -2% | 32% | 38.9% | -5% | 77% (active) | 68.7% | -2% | 98% (active) | 95.4% (active)
9 | CCCCNc1ccc(C(=O)OC2CCN(C)CC2)c(Cl)c1 | 99% (active) | 96% (active) | 97% (active) | 99% (active) | 97% (active) | 94.5% (active) | 99% (active) | 98% (active) | 95.9% (active) | 98% (active) | 96% (active) | 84% (active) | 99% (active) | 97% (active) | 96.3% (active) | 99% (active) | 96% (active) | 92.8% (active)
10 | O=[N+]([O-])c1cc(C(F)(F)F)cc([N+](=O)[O-])c1N1CCCC(n2cccc2)C1 (configuration not stated) | -11% | 21% | 34.6% | -6% | 19% | 45.8% | -4% | 26% | 58.3% | 7% | 28% | 34.1% | -9% | 55% | 71.2% (active) | 1% | 33% | 47.9%
11 | Cn1c(=S)c2[nH]c(SC3CCCCC3)nc2n(C)c1=O | 46% | 68% | 94.8% (active) | 42% | 61% | 99.5% (active) | 41% | -20% | 99.2% (active) | 27% | 34% | 52.5% | 52% | 63% | 98.2% (active) | 23% | 62% | 98.8% (active)
12 | CCCCc1c(O)c(N=NC(=O)C[n+]2ccccc2)c2ccccc2c1O | -2% | 10% | 8.55% | -3% | 32% | 11.6% | 2% | 27% | 17.8% | 2% | -3% | 40.1% | -3% | -1% | 13.5% | -2% | 21% | 4.75%
13 | Nc1cc(F)c2c(c1F)C(=O)c1cc(F)ccc1-2 | 15% | 92% (active) | 93.3% (active) | 13% | 70% (active) | 27.3% | 2% | 84% (active) | 55.4% | 4% | 41% | 26.5% | 2% | 72% (active) | 17.8% | 5% | 78% (active) | 80.7% (active)
14 | CC(=O)Nc1ccc(C(C)(C)c2ccc(C)cc2)cc1 | 0% | 95% (active) | -4.5% | 0% | 98% (active) | -12.2% | -1% | 96% (active) | 24.1% | 2% | 96% (active) | 3.75% | 4% | 97% (active) | 57.5% | -1% | 96% (active) | -2.15%
15 | CC(C)C1=CC23CCC4C(C)(C(=O)O)CCCC4(C)C2CC1C1C(=O)C=CC(=O)C13 (configuration not stated) | 86% (active) | 93% (active) | 94.3% (active) | 81% (active) | 97% (active) | 96.3% (active) | 82% (active) | 97% (active) | 90.2% (active) | 75% (active) | 96% (active) | 62% | 91% (active) | 96% (active) | 96.9% (active) | 88% (active) | 97% (active) | 55.4%
16 | c1ccc(N=Nc2n[nH]c3ccccc23)cc1 | -144% | 94% (active) | 98.6% (active) | -51% | 74% (active) | 98.8% (active) | -66% | 85% (active) | 92.6% (active) | -59% | 29% | 98% (active) | -65% | 91% (active) | 97.1% (active) | -119% | 94% (active) | 97% (active)
17 | CCOc1ccccc1C(=O)Nc1cc(C)nn1-c1ccccc1 | 5% | 4% | 29.4% | 7% | 4% | 99.2% (active) | 7% | 6% | 99.4% (active) | 0% | -1% | 98.8% (active) | -1% | -3% | 99.3% (active) | -1% | 0% | 99.5% (active)
18 | O=C(O)Cc1c(-c2noc(-c3ccccc3)c2CC(=O)O)noc1-c1ccccc1 | -10% | -3% | 28.5% | 8% | -2% | 46.8% | -16% | -8% | 26.6% | 1% | -10% | 58.4% | -7% | 0% | 97.1% (active) | 4% | -9% | 40.1%
19 | O=C(n1c2ccccc2c2n[nH]c(=S)nc21)C(F)(F)F | 1% | -6% | 82.7% (active) | 0% | -2% | 39.1% | -3% | -2% | 83.5% (active) | -2% | -2% | 25.3% | 3% | -1% | 52.8% | -5% | 0% | 89.3% (active)
